Sampled rows, rich in hits. Any-hit rate of the full collection: about 19%.
DT40 TDP1 CPT: DT40-hTDP1 cell growth loss with CPT; chicken DT40 Tdp1-/-;hTDP1 cells + 20 nM CPT, ATP luminescence, 48 h; Potency, µM (doses to about 46.2 µM), without a hit: top-dose activity change, negative = growth inhibition, actives largely listed as inhibitors; 420,000 compounds, 12% hits; AID 686979; note: potency is the fitted concentration of half-maximal effect; nearly all actives have a fitted effect of over 55% in size
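Chicken DT40 Tdp1-/- cells stably complemented with human TDP1 were seeded at 400 cells/well in medium containing 20 nM camptothecin, exposed to pin-transferred compounds, and grown at 37 °C for at least 48 hr. Viability was read as ATP luminescence.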
HT1080 IDH1KD tx: toxicity to HT-1080 IDH1 knockdown cells (counter line). AID 686971. HT-1080 IDH1 knockdown viability, ATP luminescence, 48 h. Potency, µM (top dose mostly 46.1 µM), for the others: at the top dose activity, negative = toxicity, usual class: cytotoxic. 360,000 compounds, 2% hits;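 note: potency is the fitted concentration of half-maximal effect; 0% = DMSO wells and -100% = cell-free medium wells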
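In this qHTS, HT-1080 cells depleted of IDH1 are exposed for 48 h at 37 °C to compound titrations. Toxicity is scored from CellTiter-Glo luminescence, with DMSO as full viability and medium alone as none.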
HT1080NT lethal: kills 2HG-producing HT-1080-NT fibrosarcoma cells | 360,000 compounds, 1.6% hits | Potency, µM (top dose mostly 46.1 µM), for inactives: at the top dose activity, negative = less viability, hits mostly cytotoxic | HT-1080-NT fibrosarcoma viability, CellTiter-Glo ATP luminescence, 48 h;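 note: NT is the 2HG producing partner of a matched IDH1 knockdown line; potency is the fitted concentration of half-maximal effect; 0% = DMSO-treated cells and -100% = media-only wells without cells; nearly all actives have a fitted effect of over 55% in size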
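Luminescent CellTiter-Glo readout after 48 hours of compound exposure at 37 degrees C defined viability of HT-1080-NT cells. Activity was normalized to DMSO wells and cell-free media wells; concentration-response curves were fitted and assigned curve classes.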
IL1B secr inh: inflammasome signaling inhibition, IL-1 beta readout; THP-1 LPS/ATP IL-1B secretion, AlphaLISA, 16 h; active compounds read low; activity change, % at 57.5 µM; 360,000 compounds, 4.7% hits; in the data active = activity change below about -50%; inconclusive = mostly about -30% to -49%
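Secreted IL-1B measured by AlphaLISA bead assay after 16 h compound exposure of THP-1 cells; compounds (final up to 57.5 uM) added 1 h before LPS (250 ng/mL) and ATP (1.25 mM) stimulation; lower signal means less secretion.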
TDP1 cell noCPT: qHTS for Inhibitors of human tyrosyl-DNA phosphodiesterase 1 (TDP1): qHTS in cells in absence of CPT; DT40 Tdp1-/- hTDP1 cells, no CPT, ATP luminescence, 48 h; AID 686978, 2013; Potency, µM (highest dose often 46.2 µM), inactives show top-dose activity change, negative = growth inhibition, most hits filed as inhibitors; 420,000 compounds, 15% hits; note: potency is the fitted concentration of half-maximal effect; nearly all actives have a fitted effect of over 55% in size
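Chicken DT40 Tdp1-/- cells stably complemented with human TDP1 were seeded at 400 cells/well with DMSO in place of 20 nM camptothecin. After compound pinning, cells grew at least 48 hr at 37 °C; viability read by CellTiter-Glo luminescence.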
Numbers without * were called inactive; ? = inconclusive; nt = no result given; ! = a repeat was not active. Unless noted, calls come from the whole dose curve; as a rule, active = well fitted curve in the direction sought with a large enough effect; inconclusive = small, poorly fitted or top-dose-only effect, or another doubt; inactive = no such curve, though single readings can be large; an effect the other way counts as inactive or inconclusive. Unless noted, % is set by controls: 0 for no effect and ±100 for the full control effect.

SMILES	DT40 TDP1 CPT	HT1080 IDH1KD tx	HT1080NT lethal	IL1B secr inh	TDP1 cell noCPT
Cc1cccc(Oc2ccc(Cl)cc2N)c1	-29.7%	-17.2%	-13.9%	-19.4	?
Cc1cccc(S(=O)(=O)Nc2ccc(-c3ccc4nncn4n3)cc2)c1	?	-2.6%	-12.9%	13.5	?
Cc1ccc(C(=O)N/C(=C\c2ccc([N+](=O)[O-])cc2)C(=O)NCCc2ccccc2)cc1	?	11.2µM*	?	9.5	?
Cc1oc(-c2cccc3ccccc23)nc1CN1CCN(c2ncnc3ccccc23)CC1	16.4µM*	?	?	0.0	11.6µM*
COc1ccc(/C(C)=N/NC(=S)NCCc2ccccc2)c(O)c1	0.651µM*	?	?	50.6	0.581µM*
Cc1ccc(NC(=O)c2ncn(CCCN(C)CCc3ccccn3)n2)cc1C	-24.9%	-1.6%	-3.0%	-20.8	-22.2%
COc1ccc(C(=O)N/C(=C\c2cn(S(=O)(=O)N(C)C)c3ccccc23)C(=O)N2CCOCC2)cc1	-4.3%	-1.6%	-0.8%	-14.2	17.5%
CCCC(=O)Nc1cccc(-c2nc3ccccc3c(=O)o2)c1	39.0%	18.0%	0.6%	-2.5	2.5%
Cc1cc(O)c(CN2CCN(S(=O)(=O)c3cccs3)CC2)cc1C(C)C	23.1µM*	-14.0%	-16.1%	16.3	?
Cc1ccc(Cl)cc1NC(=S)NCc1cccn1C	?	1.9%	-3.1%	-7.8	18.4µM*
COc1ccc2[nH]cc(CCNc3cc(-c4ccc(C(=O)N(C)C)cc4)ncn3)c2c1	?	nt	nt	nt	-16.6%
CC(=O)NO	?	15.7%	45.5%	14.6	1.68µM*!
Cc1nc(-c2ccc(C)c(N3CCN(C(=O)Nc4cccc(Cl)c4C)CC3)c2)no1	?	nt	nt	nt	16.4µM*
COc1ccc(CNC(=O)CN(c2ccccc2OC)S(=O)(=O)c2cccs2)cc1	16.4µM*	0.0%	-1.4%	-3.6	?
CCCc1cc(=O)[nH]c(Nc2ccc(O)cc2C)n1	-13.5%	nt	nt	nt	6.7%
CCCC(=O)NCc1cc(-c2nn(C)c(=O)c3ccccc23)ccc1OC	6.4%	-0.3%	-1.5%	29.8	?
Cc1nc2ccccc2c(=O)n1NC(=O)c1ccc(Cl)c(Cl)c1	-4.0%	0.8%	13.3%	0.5	-20.4%
CCCN1C2=C(C(=O)CC(C)(C)C2)C(c2ccc(F)cc2)C2=C1c1ccccc1C2=O (stereo unspecified)	20µM*	6.9%	2.1%	-8.9	?
O=C(Nc1nc(-c2ccc([N+](=O)[O-])cc2)cs1)C1=COCCO1	-24.5%	-1.0%	8.8%	-8.3	9.2µM*
O=C(CCNc1cccc(F)c1)c1cc2ccccc2o1	16.4µM*	-2.9%	6.6%	-8.6	14.6µM*
CC1(C)CC(=O)C2=C(C1)OC(N)=C(C#N)C2c1cn(-c2ccccc2)nc1-c1ccccc1 (stereo unspecified)	?	?	14.6µM*	-53.8*	?
CC1CCN(S(=O)(=O)c2cnc[nH]2)CC1	10.9%	-2.4%	-4.1%	5.7	1.5%
CCCCNC(=O)c1sc2ncccc2c1-n1cccc1	11.6µM*	nt	nt	nt	-28.3%
Cc1ccc(NC(=O)CCS(=O)(=O)c2ccc(Br)cc2)c(C)c1	-4.4%	nt	nt	nt	1.7%
COc1ccc2c(=O)c(C(=O)NCCc3ccccc3)c[nH]c2c1	16.4µM*	0.8%	3.6%	13.5	?
SMILES	DT40 TDP1 CPT	HT1080 IDH1KD tx	HT1080NT lethal	IL1B secr inh	TDP1 cell noCPT
COCCCNC(=O)c1cc(S(=O)(=O)N2CCC3(CC2)OCCO3)ccc1F	3.9%	-0.5%	-0.1%	16.4	-23.7%
C/C(=N\O)c1ccc(Cl)cc1Cl	5.1%	4.1%	-12.9%	-2.5	-11.6%
Cc1ccc(C(O)(COC(=O)C(C)C)COC(=O)C(C)C)c(O)c1	4.61µM*	-12.5%	-0.8%	1.2	3.66µM*
COc1ccccc1S(=O)(=O)N(C)C[C@H]1Oc2cc(Br)ccc2S(=O)(=O)N([C@@H](C)CO)C[C@H]1C	29.1µM*	-2.7%	-11.0%	-14.4	16.4µM*
Cc1ccc2nc(C(=O)N3CCc4c([nH]c5ccccc45)C3c3ccccn3)cn2c1 (stereo unspecified)	?	-0.6%	-18.3%	-59.5*	20.6µM*
Cc1cc(S(=O)(=O)NCc2ccncc2)c(C)cc1Br	8.2µM*	-19.0%	-27.3%	0.0	5.8µM*
Cc1ccccc1NC(=O)CN1C(=O)C2(SCC(=O)N2c2ccc(F)cc2)c2ccccc21 (stereo unspecified)	-16.6%	nt	nt	nt	-18.5%
Cc1ccc(N2CC(C(=O)N3CCN(c4ccccn4)CC3)CC2=O)cc1 (stereo unspecified)	-4.0%	10.7%	19.6%	-16.6	-19.8%
CCOC(=O)c1cc2c(C(F)(F)F)cc(-c3cccnc3)nc2o1	-11.0%	13.8%	12.2%	17.6	-13.1%
O=S(=O)(Nc1nc2ccccc2s1)c1ccc(Cl)nc1	-20.9%	4.3%	1.3%	38.4	-8.3%
O=C(C1CCCN(S(=O)(=O)c2ccc(Cl)cc2)C1)N(Cc1cccs1)C1CC1 (stereo unspecified)	?	-10.3%	2.7%	?	18.4µM*
CC(=O)c1c(OCC(=O)O)ccc2c(C)cc(=O)oc12	-21.0%	-1.6%	12.0%	17.0	-0.9%
CC(=O)c1coc2c1cc(O)c1ccccc12	-23.2%	-1.9%	5.7%	23.8	-4.8%
CCOC(=O)c1cc(-c2ccccc2)sc1NC(=O)C(C)(C)C	13.7%	25.3%	25.0%	-15.5	-9.3%
COCCNC(=S)N(CCc1c(C)[nH]c2ccc(F)cc12)Cc1cccs1	?	-4.3%	?	?	23.1µM*
Cc1cccc(-c2noc(CCC(=O)N3CCN(c4cc(C)ccc4C)CC3)n2)c1	-22.0%	0.7%	2.8%	-6.2	-8.1%
C/C(CC(=O)Nc1ccc(Cl)cc1Cl)=N\NC(N)=S	-18.4%	7.94µM*	10µM*	-11.6	-28.7%
COc1ccc(NC(=O)c2ccco2)cc1NC(=O)c1cccc(OC(C)C)c1	?	-8.3%	-14.7%	-11.1	11.6µM*
COc1ccc(CC(=O)N/N=C(/C)c2ccco2)cc1	-0.2%	29.7%	20.0%	3.9	13.2%
CCN(Cc1nc2ccccc2c(=O)[nH]1)C(=O)c1cccc(NC(=O)c2cccs2)c1	11.6µM*	-15.0%	-1.6%	6.4	?
CCOc1ccc(/C=N/NC(=S)NC2CC3CCC2C3)cc1 (stereo unspecified)	?	3.5%	0.5%	-4.0	?

Assay outcomes: PubChem, National Center for Advancing Translational Sciences (NCATS)
